Results reported in PubChem BioAssay AID1063 (University of Pittsburgh Molecular Library Screening Center, 2008).
The whole screen tested about 200,000 compounds, of which about 18,000 (9%) were called active. This excerpt belongs to a sample that is enriched for actives. Unmarked numbers belong to inactive results. No stated cut-off is given here; in the data, active means inhibition above about 50%; inactive means the rest.

Experiment: antileishmanial activity against promastigotes – primary screen (AID 1063);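 further: promastigotes grown with compound for 44 hours at 28 °C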
Settings: Leishmania major promastigotes, resazurin fluorescence viability; at 10 µM; hits give high values

Row | SMILES | inhibition
1 | CC(C)C(=O)NC(NC(=S)NC1CCS(=O)(=O)C1)C(Cl)(Cl)Cl (centres undefined) | -3.47%
2 | c1ccc(C(c2ccccc2)N2CCN(Cc3nnnn3C3CCCCC3)CC2)cc1 | 9.22%
3 | Cc1ccc2nc(-c3ccc(NC(=O)c4cccnc4)cc3)oc2c1 | -5.33%
4 | CC(OC(=O)CCc1nc(=O)c2ccccc2n1C)C(=O)NCc1ccc2c(c1)OCO2 (centres undefined) | -3.8%
5 | CC(C)(C)C(=O)CN1C2=NCCN2c2ccccc21 | -5.39%
6 | COC(=O)c1nc2ccccc2s1 | -8.95%
7 | Cc1c(Br)ccc(NC(=O)COc2ccccc2C(N)=O)c1C | 2.06%
8 | CC1=CC(C)(C)Nc2ccc(OC(=O)CN3C(=O)C4CCCCC4C3=O)cc21 (centres undefined) | 100% (active)
9 | COc1ccc(-c2nnc(SC(=O)N3c4ccccc4Sc4ccccc43)o2)cc1 | 84.1% (active)
10 | O=c1[nH]c(CN2CCOCC2)nc2cc(Cl)ccc12 | -9.96%
11 | CC1COc2ccccc2N1S(=O)(=O)c1ccccc1 (centres undefined) | 15.8%
12 | N#Cc1ncc(C(F)(F)F)cc1Oc1cccnc1 | -5.89%
13 | CN1C(=O)/C(=C/c2ccc(C(=O)NC3CCCC3)cc2)Oc2ccccc21 | -4.09%
14 | Brc1ccc(C2CC(c3ccccc3)=Nc3ccccc3N2)cc1 (centres undefined) | 27.2%
15 | CCCCCCCCn1c2c(c(=N)c3c1CCC3)CCCC2 | 101% (active)
16 | Cc1cccc(NC(=O)/C(=C\c2ccco2)NC(=O)c2ccccc2)c1 | 3.51%
17 | CCOC(=O)c1c(-c2cccc(N)c2)cn2ccccc12 | 0.87%
18 | COC(=O)Cn1cc(/C=C/[N+](=O)[O-])c2ccccc21 | 27.7%
19 | N#CC1(C#N)C(C(=O)C23CC4CC(CC(C4)C2)C3)C12CCOCC2 (centres undefined) | 4.33%
20 | OC(COc1ccc2ccccc2c1)CN1CCOCC1 (centres undefined) | 59.9% (active)
21 | O=C(NNC(=O)c1ccc(Cl)cc1Cl)c1cccs1 | -10.1%
22 | CCN1CCCC1Cn1cnc2c([nH]c3cc(OC)ccc32)c1=O (centres undefined) | 10.5%
23 | CCOC(=O)C1=C(CNC2CCCCC2)NC(=O)NC1c1cc(C)ccc1C (centres undefined) | 47.4%
24 | O=C(COC(=O)c1cnccn1)Nc1cccc2ccccc12 | -4.62%

Row | SMILES | inhibition
25 | COc1nc(N=C(N)N)nc2c(C)cccc12 | 29%
26 | CCOC(=O)C1(Cc2cccc(OC)c2)CCCN(S(=O)(=O)c2cccnc2)C1 (centres undefined) | 1.74%
27 | COc1cc(NC(=O)c2cccs2)ccc1NC(=O)c1ccccc1Cl | 0.19%
28 | ClC1(Cl)CC1CSc1ncn[nH]1 (centres undefined) | 3.37%
29 | S=C(NCc1ccc(Cl)cc1)NC1CCCCC1 | 57.3% (active)
30 | O=C(O)Cc1sc(-c2ccc(C(=O)O)cc2)nc1-c1ccccc1 | -1.45%
31 | COc1ccc(CCN2C(=O)c3[nH]nc(-c4ccccc4O)c3C2c2ccc(C)cc2)cc1OC (centres undefined) | 75% (active)
32 | O=C(Nc1ccccc1)/C(=C/c1ccc([N+](=O)[O-])cc1)NC(=O)c1ccccc1 | -0.93%
33 | Cc1ccc(NC(=O)C(=O)NCc2ccco2)c(C)c1 | -8.28%
34 | Fc1ccccc1C(c1nnnn1Cc1ccc2c(c1)OCO2)N1CCN(Cc2ccccc2)CC1 (centres undefined) | 26.7%
35 | Cc1ccc([N+](=O)[O-])c(OCCCNCC(C)O)c1 (centres undefined) | -0.76%
36 | Cc1ccc(C(=O)N/C(=C\c2ccco2)C(=O)N2CCSCC2)cc1C | 10.4%
37 | N#Cc1ccc(CSc2nnc3ccccn23)cc1 | -3.72%
38 | Cc1onc(-c2ccccc2Cl)c1C(=O)OCC(=O)c1ccccc1 | 88% (active)
39 | CC(C)N1CCC(N2CCN(Cc3cccnc3)CC2CCO)CC1 (centres undefined) | -2.03%
40 | Cc1[nH][nH]c(=O)c1C(c1ccc(-c2ccc(Cl)cc2)o1)c1c(C)[nH][nH]c1=O | 100% (active)
41 | Cc1cc(C)cc(NC(=O)Cn2cnc3c(nnn3Cc3ccc(F)cc3)c2=O)c1 | -2.51%
42 | CC(=O)C1C(c2ccc(Cl)cc2)c2c(n[nH]c2C)CC1(C)O (centres undefined) | -0.37%
43 | COCCCNC(=O)C1CCC(CNS(=O)(=O)c2ccc(OC)cc2)CC1 (centres undefined) | -4.6%
44 | CCOc1ccccc1C1CC(c2ccccc2)Nc2nc(N)nn21 (centres undefined) | -1.13%
45 | COc1ccc(C[C@H]2CN3C(=NC[C@H]3C)N2CCNC(=O)CCC2CCCCC2)cc1 | 31.8%
46 | CC(=O)Nc1ccc(S(=O)(=O)N2CCN(C3CCCCCCC3)CC2)cc1 | -3.65%
47 | Cc1cc(C)c(OCCN2CC(C)OC(C)C2)c(Br)c1 (centres undefined) | 88.1% (active)
48 | CN(C)CCn1c(=S)[nH]c2ccc(Cl)cc2c1=O | 1.3%

Row | SMILES | inhibition
49 | COc1ccc(-c2nn(-c3ccccc3)cc2CN2CCCO2)c(F)c1 | 13%
50 | Cc1ccc(Nc2nc(-c3sc(NC(=O)c4ccccc4)nc3C)cs2)cc1 | 15.7%
51 | CN1CCN(CC(O)COCc2ccc3c(c2)OCO3)CC1 (centres undefined) | -2.38%
52 | Fc1cccc2ncnc(OCc3ccccc3)c12 | -9.83%
53 | Cc1ccc(OCC(=O)Nc2ccc(S(=O)(=O)Nc3ccccn3)cc2)cc1 | -4.12%
54 | Cn1c(SCC(=O)NC2CCCCC2)nnc1-c1ccc(N)cc1 | -1.08%
55 | CN1CCN(CC#CCC2(O)c3ccccc3-c3ccccc32)CC1 | -6.57%
56 | COc1ccc(C2CC(c3cccs3)Nc3nnnn32)cc1 (centres undefined) | -4.3%
57 | C#CCNC(=O)C1=C[C@@H](c2ccccc2)[C@H](CCCO)[C@@H](OCC)O1 | -3.12%
58 | COc1ccc(CS(=O)/C(Cl)=C(/Cl)C(=O)Nc2ccc(OC)nc2)cc1 (centres undefined) | 101% (active)
59 | Cc1nnc(SCC(=O)N2CCN(c3ccccc3)CC2)n1-c1ccccc1 | 5.01%
60 | CSc1ccc(S(=O)(=O)NC2CCCCC2)cc1 | -2.31%
61 | COC(=O)C1=C(Nc2ccc(C)cc2)C=C(C)C(C(=O)OC)C1c1ccc(F)cc1 (centres undefined) | 52.4% (active)
62 | CCC1=C/C(=C\c2ccc3c(c2)OCO3)C(=O)S1 | 78.2% (active)
63 | CCOC(=O)C1=C(C)NC(SC)=NC1c1ccccc1 (centres undefined) | 8.85%
64 | COCCSc1nnc(NC(=O)c2cc(OC)c(OC)cc2[N+](=O)[O-])s1 | -4.07%
65 | CCC(C)NC(=O)/C=C/c1ccc(S(=O)(=O)NCc2ccco2)cc1 (centres undefined) | 9.36%
66 | N/C(=N\OC(=O)CCc1ccccc1)c1cccnc1 | -5.44%
67 | CCn1c(N)c(Br)c(=O)[nH]c1=O | -8.78%
68 | Cc1ccc2nc3n(c(=O)c2c1)CCC3 | -7.48%
69 | O=C(N/N=C/c1ccc(O)cc1)/C(=C/c1ccc([N+](=O)[O-])cc1)NC(=O)c1ccccc1 | -2.54%
70 | CCOc1ccccc1C1CC(c2cccc(NS(C)(=O)=O)c2)=NN1C(=O)c1ccccc1 (centres undefined) | 2.04%
71 | CN(C)c1ccc(Nc2c3c4c(cccc4n(C)c2=O)C(=O)c2ccccc2-3)cc1 | 59% (active)
72 | O=S(=O)(/N=C(/Nc1ccccc1)c1ccccc1)c1cccs1 | 1.04%

Row | SMILES | inhibition
73 | Cc1ccc(C(=O)Nc2cccc3ncccc23)cc1[N+](=O)[O-] | 0.51%
74 | CCCOc1ccc(N/C=C/C(=O)C(C)(C)C)cc1 | -5.85%
75 | OC(CNCC1CCCO1)Cn1c2ccc(Br)cc2c2cc(Br)ccc21 (centres undefined) | 101% (active)
76 | CCOC(=O)N1CCN(C(=S)Nc2ccc(C)cc2C)CC1 | -7.01%
77 | CCCCCC(=O)Nc1ccc(C(=O)N/N=C/c2ccc([N+](=O)[O-])cc2)cc1 | 34.7%
78 | CC1CN(S(=O)(=O)c2ccc(C(=O)Nc3sccc3C(N)=O)cc2)CC(C)O1 (centres undefined) | 6.76%
79 | COc1cc(CC(=O)N/N=C/c2ccccc2)c([N+](=O)[O-])cc1OC | -0.35%
80 | N#Cc1c(NC(=O)CCCl)sc2c1CCCCC2 | -0.81%
81 | Cc1nc2nc(CSc3nc4ccccc4s3)cc(=O)n2[nH]1 | 1.29%
82 | C=CCOc1ccc(Cl)cc1CNCCCN1CCOCC1 | 69.1% (active)
83 | CC(=O)NC1CC2CCCC(C1)N2CC(=O)Nc1ccccc1 (centres undefined) | -0.85%
84 | COc1ccc(CCNC(=O)CSc2nc3[nH]ncc3c(=O)n2-c2cccc(C(F)(F)F)c2)cc1OC | -7.3%
85 | CC(Sc1nnnn1C1CCCCC1)C(=O)O (centres undefined) | -5.74%
86 | COc1ccc(/C=C/C(=O)c2ccc(NS(=O)(=O)c3ccc(C)cc3)cc2)cc1O | 99.6% (active)
87 | COc1ccc(/C=N/NC(=O)c2ccccc2)cc1OS(=O)(=O)c1ccccc1 | 4.68%
88 | CCCN(CCC)CCCNC(=O)CNC(=O)c1nn(-c2ccc(OC)cc2)c(=O)c2ccccc12 | 1.38%
89 | O=C(CCN1CCN(C/C=C/c2ccccc2)CC1)Nc1cccc(F)c1 | 90.8% (active)
90 | Cc1ccc2[nH]c(=O)c(CN3CCCCC3)c(-c3ccccc3)c2c1 | 6.53%
91 | COc1cccc2sc(Nc3nc(C)c(C(C)=O)s3)nc12 | 98.4% (active)
92 | O=C(NCc1cccnc1)c1nc(-c2cccs2)no1 | 4.89%
93 | CCOC(=O)c1cc2c(=O)[nH]c(C(Cl)(Cl)Cl)nc2o1 | -8.22%
94 | O=C(CC1C(=O)NCCN1CC(c1ccccc1)c1ccccc1)NCCc1cn[nH]c1 (centres undefined) | -0.14%
